Laboratory results reported in PubChem BioAssay.
Values joined by “and” are separate entries in the source; they are usually repeats but may differ in a detail not shown here. Equal values may be shown once. Active and inactive are the calls of the source.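 How the source made its calls: active means compounds whose cell count with miR-34 switched on is under 0.7 times the count with it off; inactive means the rest.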

assay: differential killing of epithelial or mesenchymal cells, primary screen, imaging, PC-3E GFP, TEM4-18 mCherry, co-culture (AID 1345086); conditions: imaging cell counts, measured here: epithelial PC-3E GFP cell survival, at 1 µM;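 further: cells exposed to compound for 72 h before imaging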

Compound | normalised cell number
NC(=O)CC[C@H](N)C(=O)O | 1.22 and 0.97
Oc1cc(O)c2c(c1)O[C@H](c1ccc(O)c(O)c1)[C@@H](O)C2 | 1.02
C1N2CN3CN1CN(C2)C3 | 1.13
COc1cc(S(C)=O)ccc1-c1nc2ncccc2[nH]1 (stereo not given) | 0.84
CC(=O)Oc1ccccc1C(=O)Oc1ccccc1C(=O)O | 0.97
NCCCS(=O)(=O)O | 1.23
COC(=O)[C@H]1[C@H]2C[C@H]3c4[nH]c5ccccc5c4CCN3C[C@H]2CC[C@@H]1O | 0.93
Nc1nc(/C(=C/CC(=O)O)C(=O)N[C@@H]2C(=O)N3C(C(=O)O)=CCS[C@H]23)cs1 | 0.96
O=c1c2ccccc2oc2ccccc12 | 0.96
C[N+](C)(C)CC(O)CC(=O)O (stereo not given) | 0.96

same assay, conditions: imaging cell counts, measured here: mesenchymal TEM4-18 mCherry cell survival, at 1 µM

Compound | normalised cell number
O=C(O)c1cc2cc(F)ccc2[nH]1 | 0.89
COc1ccc(-c2cc(=O)c3c(OC)c(OC)c(OC)c(OC)c3o2)cc1 | 1.26
NC(=O)c1ccc[n+]([C@@H]2O[C@H](COP(=O)([O-])OP(=O)(O)OC[C@H]3O[C@@H](n4cnc5c(N)ncnc54)[C@H](O)[C@@H]3O)[C@@H](O)[C@H]2O)c1 | 1.14
Cn1c(=O)[nH]c2ncn(C)c2c1=O | 0.9
NC1(C(=O)O)CC1 | 0.86
NCCCCN=C(N)N | 0.85
N[C@@H](Cc1cc(I)c(Oc2ccc(O)c(I)c2)c(I)c1)C(=O)O | 1.14
Cc1cc(C(C)(C)CC(C)(C)C)ccc1OCCOCC[N+](C)(C)Cc1ccccc1 | 0.98
Cn1c(=O)c2[nH]c(C3CCCC3)nc2n(C)c1=O | 1.01
CC(=O)N1CCN(c2ccc(OCC3CO[C@](Cn4ccnc4)(c4ccc(Cl)cc4Cl)O3)cc2)CC1 (stereo not given in full) | 0.85
NCCCCC(=O)O | 0.94
CN[C@H](CC(=O)O)C(=O)O | 1.15
CN1CCc2cccc3c2C1Cc1ccc(O)c(O)c1-3 (stereo not given) | 1.36
COc1c2ccoc2cc2oc(=O)ccc12 | 1.03
C=C1c2c(Cl)ccc(O)c2C(O)=C2C(=O)[C@]3(O)C(O)=C(C(N)=O)C(=O)[C@@H](N(C)C)[C@@H]3[C@@H](O)[C@H]12 | 0.84
NC(N)=NC(=O)c1nc(Cl)c(N2CCCCCC2)nc1N | 1.01
CC(CN(C)C)CN1c2ccccc2Sc2ccccc21 (stereo not given) | 1.05
CC(C(=O)O)c1ccc(N2Cc3ccccc3C2=O)cc1 (stereo not given) | 1.31
O=c1cc(-c2ccccc2)oc2c(O)c(O)ccc12 | 0.98
CC(C)(C)NC[C@H](O)c1ccc(O)c(CO)c1 | 0.92

Compound | normalised cell number
CN1CCc2c(c3ccccc3n2Cc2ccccc2)C1 | 0.82
COc1cc2c(cc1OC)-c1cc3ccc(OC)c(OC)c3c[n+]1CC2 | 0.88 and 0.98
NC(N)=NCCCCN=C(N)N | 0.97
NCCCCN | 1.02
Cc1cc(/C=C/c2ccc3cc(N(C)C)ccc3[n+]2C)c(C)n1-c1ccccc1 | 1.08
NCCSSCCN | 1.01
O=C1OC(=O)C2C3CCC(O3)C12 (stereo not given) | 1.06
OCc1c[nH]c2ccccc12 | 0.84
CC1(C)S[C@@H]2[C@H](NC(=O)Cc3ccccc3)C(=O)N2[C@H]1C(=O)O | 0.94
CN(C)CCOC(c1ccccc1)c1ccccc1 (tested in a mixture with another compound) | 1.41
NC(=O)CC[C@H](N)C(=O)O | 1.08 and 1.13
Oc1cc(O)c2c(c1)O[C@H](c1ccc(O)c(O)c1)[C@@H](O)C2 | 1.15
C1N2CN3CN1CN(C2)C3 | 1.13
COc1cc(S(C)=O)ccc1-c1nc2ncccc2[nH]1 (stereo not given) | 0.9
CC(=O)Oc1ccccc1C(=O)Oc1ccccc1C(=O)O | 1.04
NCCCS(=O)(=O)O | 1.02
COC(=O)[C@H]1[C@H]2C[C@H]3c4[nH]c5ccccc5c4CCN3C[C@H]2CC[C@@H]1O | 0.97
Nc1nc(/C(=C/CC(=O)O)C(=O)N[C@@H]2C(=O)N3C(C(=O)O)=CCS[C@H]23)cs1 | 1
O=c1c2ccccc2oc2ccccc12 | 1.06
C[N+](C)(C)CC(O)CC(=O)O (stereo not given) | 0.81

assay: sensitizers of A549 cells to miR-34 induction, primary screen, imaging, A549 dox-inducible miR-34, nuclei and caspase counts (AID 1347080); conditions: A549 miR-34 inducible, Hoechst nuclei count, 48 h; stronger effect = lower value; cell number ratio, induced over uninduced

Compound | fold change
O=C(O)c1cc2cc(F)ccc2[nH]1 | 0.936 (inactive)
COc1ccc(-c2cc(=O)c3c(OC)c(OC)c(OC)c(OC)c3o2)cc1 | 0.921 (inactive)
NC(=O)c1ccc[n+]([C@@H]2O[C@H](COP(=O)([O-])OP(=O)(O)OC[C@H]3O[C@@H](n4cnc5c(N)ncnc54)[C@H](O)[C@@H]3O)[C@@H](O)[C@H]2O)c1 | 0.824 (inactive) and 0.891 (inactive)
Cn1c(=O)[nH]c2ncn(C)c2c1=O | 0.988 (inactive)
NC1(C(=O)O)CC1 | 0.945 (inactive)
NCCCCN=C(N)N | 1.06 (inactive)
N[C@@H](Cc1cc(I)c(Oc2ccc(O)c(I)c2)c(I)c1)C(=O)O | 0.925 (inactive) and 0.987 (inactive)
Cc1cc(C(C)(C)CC(C)(C)C)ccc1OCCOCC[N+](C)(C)Cc1ccccc1 | 0.811 (inactive) and 0.9 (inactive)
Cn1c(=O)c2[nH]c(C3CCCC3)nc2n(C)c1=O | 0.947 (inactive)
CC(=O)N1CCN(c2ccc(OCC3CO[C@](Cn4ccnc4)(c4ccc(Cl)cc4Cl)O3)cc2)CC1 (stereo not given in full) | 1 (inactive) and 1.02 (inactive) and 0.954 (inactive)
NCCCCC(=O)O | 1 (inactive)
CN[C@H](CC(=O)O)C(=O)O | 1.06 (inactive)
CN1CCc2cccc3c2C1Cc1ccc(O)c(O)c1-3 (stereo not given) | 0.965 (inactive) and 0.839 (inactive)
COc1c2ccoc2cc2oc(=O)ccc12 | 0.859 (inactive)
C=C1c2c(Cl)ccc(O)c2C(O)=C2C(=O)[C@]3(O)C(O)=C(C(N)=O)C(=O)[C@@H](N(C)C)[C@@H]3[C@@H](O)[C@H]12 | 0.864 (inactive)
NC(N)=NC(=O)c1nc(Cl)c(N2CCCCCC2)nc1N | 1.18 (inactive)
CC(CN(C)C)CN1c2ccccc2Sc2ccccc21 (stereo not given) | 0.881 (inactive) and 0.895 (inactive)
CC(C(=O)O)c1ccc(N2Cc3ccccc3C2=O)cc1 (stereo not given) | 0.881 (inactive) and 0.915 (inactive)
O=c1cc(-c2ccccc2)oc2c(O)c(O)ccc12 | 1.65 (inactive)
CC(C)(C)NC[C@H](O)c1ccc(O)c(CO)c1 | 0.873 (inactive)

Compound | fold change
CN1CCc2c(c3ccccc3n2Cc2ccccc2)C1 | 0.847 (inactive)
COc1cc2c(cc1OC)-c1cc3ccc(OC)c(OC)c3c[n+]1CC2 | 0.898 (inactive) and 1 (inactive)
NC(N)=NCCCCN=C(N)N | 0.968 (inactive) and 0.866 (inactive)
NCCCCN | 1.02 (inactive)
Cc1cc(/C=C/c2ccc3cc(N(C)C)ccc3[n+]2C)c(C)n1-c1ccccc1 | 1.07 (inactive)
NCCSSCCN | 1.02 (inactive)
O=C1OC(=O)C2C3CCC(O3)C12 (stereo not given) | 1.08 (inactive)
OCc1c[nH]c2ccccc12 | 0.978 (inactive)
CC1(C)S[C@@H]2[C@H](NC(=O)Cc3ccccc3)C(=O)N2[C@H]1C(=O)O | 0.959 (inactive) and 0.873 (inactive)
CN(C)CCOC(c1ccccc1)c1ccccc1 (tested in a mixture with another compound) | 0.893 (inactive) and 0.836 (inactive)
NC(=O)CC[C@H](N)C(=O)O | 0.981 (inactive) and 0.937 (inactive)
Oc1cc(O)c2c(c1)O[C@H](c1ccc(O)c(O)c1)[C@@H](O)C2 | 0.974 (inactive) and 0.863 (inactive) and 0.997 (inactive)
C1N2CN3CN1CN(C2)C3 | 0.9 (inactive) and 0.915 (inactive)
COc1cc(S(C)=O)ccc1-c1nc2ncccc2[nH]1 (stereo not given) | 0.851 (inactive)
CC(=O)Oc1ccccc1C(=O)Oc1ccccc1C(=O)O | 0.938 (inactive)
NCCCS(=O)(=O)O | 0.922 (inactive)
COC(=O)[C@H]1[C@H]2C[C@H]3c4[nH]c5ccccc5c4CCN3C[C@H]2CC[C@@H]1O | 0.977 (inactive) and 0.857 (inactive)
Nc1nc(/C(=C/CC(=O)O)C(=O)N[C@@H]2C(=O)N3C(C(=O)O)=CCS[C@H]23)cs1 | 0.926 (inactive)
O=c1c2ccccc2oc2ccccc12 | 0.991 (inactive)
C[N+](C)(C)CC(O)CC(=O)O (stereo not given) | 0.835 (inactive)
